Data on seven compounds can be found in PubChem BioAssay (EPA / NIEHS).

Molecules are shown by their SMILES. Activity calls are given as the source filed them. Rule for the calls: active = hit-call score of the fitted dose curve at least 0.9, where 1 is the maximum; inactive = score below 0.9.

Test [1] can be described thus: APR_HepG2_P-H2AX_72hr: Apredica 72-hour HepG2 Assay for H2AX Phosphorylation (AID 2282916).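 Note: phospho-histone H2A.x immunostain intensity per cell marking DNA damage.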 Conditions: imaging, actives raise or lower the signal. Put shortly: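 Human hepatoma HepG2 cells are dosed across ten concentrations (0.39 to 200 uM, 0.5% v/v DMSO) and incubated 72 hr. Phospho-histone H2A.x is then detected by antibody staining alongside c-Jun and Hoechst, and quantified by automated fluorescence imaging.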

Test [2] is described as follows: APR_HepG2_MitoMembPot_72hr: Apredica 72-hour HepG2 Assay for Mitochondrial Membrane Potential (AID 2282917). The following applies: imaging, actives raise or lower the signal. Put shortly: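 Membrane potential read by MitoTracker Red CMXRos (250 nM, 30 min, pre-fixation) fluorescence imaging of HepG2 after 72 hr exposure. Ten concentrations, 0.39–200 uM, duplicate wells, 0.5% DMSO; fitted in both directions against DMSO baseline.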

A short description of test [3]: APR_HepG2_MitoticArrest_72hr: Apredica 72-hour HepG2 Assay for Mitotic Arrest (AID 2282918). The following applies: high-content imaging, actives raise or lower the signal. Put shortly: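 HepG2 cells treated 72 h at 0.39–200 uM, 0.5% DMSO final; formaldehyde-fixed, stained with Hoechst 33342 and phospho-histone H3 antibody, imaged by high-content fluorescence; bidirectional fit versus DMSO.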

Test [4] is described as follows: APR_HepG2_MicrotubuleCSK_72hr: Apredica 72-hour HepG2 Assay for Microtubule CSK Stabilty (AID 2282919). The following applies: HepG2 microtubule cytoskeleton, high-content imaging, actives raise or lower the signal. Put shortly:
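High-content imaging of alpha-tubulin staining in fixed HepG2 cells after 72 hr treatment with ten concentrations from 0.39 to 200 uM (0.5% DMSO). Fitting was bidirectional against DMSO; taxol served as positive control.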

The nature of test [5]: APR_HepG2_P-H2AX_24hr: Apredica 24-hour HepG2 Assay for H2AX Phosphorylation (AID 2282920). The following applies: high-content imaging, actives raise or lower the signal. Put shortly:
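HepG2 cells dosed 24 h at 0.39–200 uM (10 points, duplicate, 0.5% DMSO final). Formaldehyde-fixed and permeabilized, then immunostained for phospho-H2A.x with Hoechst. Fluorescence quantified by high-content imaging, fitted bidirectionally versus DMSO.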

Test [6] in a line: APR_HepG2_StressKinase_72hr: Apredica 72-hour HepG2 Assay for Stress Kinase (AID 2282921). The following applies: HepG2 stress kinase (phospho-c-Jun) imaging, actives raise or lower the signal. The essentials: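 After a 72 h compound treatment spanning 0.39 to 200 uM, formaldehyde-fixed cells are labelled for phosphorylated c-Jun and nuclei, imaged by automated fluorescence microscopy, and activity is fitted in both directions relative to DMSO controls.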

Test [7] in a line: APR_HepG2_StressKinase_24hr: Apredica 24-hour HepG2 Assay for Stress Kinase (AID 2282922). The following applies: HepG2 stress kinase (phospho-c-Jun) imaging, actives raise or lower the signal. Put shortly:
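High-content imaging of phospho-c-Jun immunofluorescence in fixed, permeabilized HepG2 cells after 24 h dosing. Ten concentrations, 0.39 to 200 uM, run in duplicate at 0.5% v/v DMSO; gain or loss of signal versus DMSO.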

A short description of test [8]: APR_HepG2_p53Act_72hr: Apredica 72-hour HepG2 Assay for p53 Activation (AID 2282923).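 Note: average cellular p53 protein immunofluorescence intensity in HepG2 cells.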 Conditions: high-content imaging, actives raise or lower the signal. Put shortly:
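Imaging-based endpoint: after 72 hr compound exposure (up to 200 uM, 0.5% DMSO), fixed and permeabilized monolayers were labelled with anti-p53 antibody and imaged; signal change in either direction was fitted relative to DMSO controls.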

A short description of test [9]: APR_HepG2_MitoMass_72hr: Apredica 72-hour HepG2 Assay for Mitochondrial Mass (AID 2282924).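 Note: MitoTracker Red CMXRos stain intensity per cell imaged as mitochondrial mass.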 The following applies: high-content imaging, actives raise or lower the signal. The essentials:
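Readout is imaged MitoTracker Red (250 nM, 30 min, pre-fixation) signal, fitted bidirectionally against DMSO baseline. Human HepG2 liver cells received compound 0.39–200 uM in duplicate for 72 hr, final DMSO 0.5%.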

The nature of test [10]: APR_HepG2_NuclearSize_72hr: Apredica 72-hour HepG2 Assay for Nuclear Size (AID 2282925). Conditions: high-content imaging, actives raise or lower the signal. The essentials: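 Nuclear size was read by high-content imaging of Hoechst 33342 stain after formaldehyde fixation. Compounds ran 72 h on HepG2 at 0.39 to 200 uM, with final DMSO 0.5% v/v. Curves fitted both directions relative to DMSO control.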

A short description of test [11]: ATG_CRE_CIS: Attagene CIS-FACTORIAL HepG2 Assay for human cAMP Responsive Element (CRE) binding protein 3 (AID 2282926). The following applies: HepG2 CRE cis-reporter, Attagene multiplexed mRNA; actives raise or lower the signal. Put shortly: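 Induced reporter mRNA from a CRE cis element, measured in HepG2 among many multiplexed units at 24 h. Detection used RT-PCR plus capillary electrophoresis of fluorescent fragments; DMSO served as negative control.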

Test [12] concerns the target CCAAT/enhancer-binding protein beta (Homo sapiens) (UniProt P17676). Nature of the test: ATG_C_EBP_CIS: Attagene CIS-FACTORIAL HepG2 Assay for human CCAAT/Enhancer Binding Protein (C/EBP) beta (AID 2282927). The following applies: HepG2 Attagene cis-factorial transcription factor reporter; actives raise or lower the signal. The essentials:
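Endogenous transcription factor activity in human liver HepG2 cells is inferred from induction of a CEBPB-linked reporter mRNA. Exposure lasts 24 h; activity is fitted in both directions relative to DMSO.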

The nature of test [13]: ATG_CMV_CIS: Attagene CIS-FACTORIAL HepG2 Assay for human CMV (Internal Marker) (AID 2282928).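 Note: endpoint acts as a background internal control marker rather than a target.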 Conditions: HepG2 CMV promoter reporter, transcription factor profiling; actives raise or lower the signal. Put shortly:
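Bidirectional fits against DMSO are applied to reporter mRNA, read by RT-PCR with capillary electrophoresis, from HepG2 cells exposed 24 h. The endpoint serves as an internal CMV background marker within the cis-factorial reporter panel.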

The nature of test [14]: ATG_DR4_LXR_CIS: Attagene CIS-FACTORIAL HepG2 Assay for human Liver X Receptor (LXR), DR4 submotif (AID 2282929). The following applies: HepG2 Attagene DR4 cis-reporter, mRNA transcription; actives raise or lower the signal. The essentials: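 Transiently transfected HepG2 liver cells; cis-regulated reporters; 24 h dosing. RT-PCR plus CE read-out of reporter mRNA. DMSO baseline, bidirectional curve fitting.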

In test [15] the target is Aryl hydrocarbon receptor (Homo sapiens) (UniProt P35869). Nature of the test: ATG_Ahr_CIS: Attagene CIS-FACTORIAL HepG2 Assay for human Aryl Hydrocarbon Receptor (Ahr) (AID 2282930). The following applies: HepG2 AhR cis-factorial reporter transcription; actives raise or lower the signal. The essentials:
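Transient MRTU transfection of HepG2 → 24 h compound exposure → total RNA, oligo(dT) RT → PCR, 6-FAM extension, HpaI cut → CE fluorescence. DMSO = baseline; bidirectional curve fit.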

Test [16] is described as follows: ATG_AP_2_CIS: Attagene CIS-FACTORIAL HepG2 Assay for human Activator Protein 2 (AP-2) (AID 2282932). The following applies: HepG2 AP-2 cis-reporter, Attagene transcription factor profiling; actives raise or lower the signal. The essentials: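 Endogenous transcription factor activity is reported through transfected multiplex reporter constructs in HepG2, after 24 h of compound exposure. Transcripts were quantified by RT-PCR and capillary electrophoresis of fluorescent fragments. Bidirectional fit against DMSO.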

Test [17] is described as follows: ATG_BRE_CIS: Attagene CIS-FACTORIAL HepG2 Assay for human Bone Morphogenetic Protein (BMP) Response Element (BRE) (AID 2282933). The following applies: HepG2 BMP response element reporter, Attagene transcription factor profiling; actives raise or lower the signal. The essentials:
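HepG2 cells transiently transfected with CIS reporter units (endogenous TF activity, BMP response element), dosed 24 h. Reporter mRNA quantified by RT-PCR, fluorescent labelling and capillary electrophoresis; bidirectional fit vs DMSO baseline.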

Test [18] addresses Retinoic acid receptor alpha (Homo sapiens) (UniProt P10276). Nature of the test: ATG_DR5_RAR_CIS: Attagene CIS-FACTORIAL HepG2 Assay for human Retinoic Acid Receptor Alpha (RARE), DR5 submotif (AID 2282934).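 For AC50: reporter responds to endogenous RAR alpha beta and gamma in HepG2 not RARA alone.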 The following applies: HepG2 Attagene cis-factorial RARE DR5 reporter, mRNA; actives raise or lower the signal. The essentials:
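Transient MRTU transfection of HepG2; 24 h compound treatment; TriZol RNA, oligo(dT) RT, PCR, FAM labelling, capillary electrophoresis. Bidirectional fit vs DMSO. Endogenous TF activity at DR5 RARE.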

In test [19] the target is Transcription factor E2F1 (Homo sapiens) (UniProt Q01094). Briefly: ATG_E2F_CIS: Attagene CIS-FACTORIAL HepG2 Assay for human E2F Transcription Factor 1 (AID 2282935). Conditions: HepG2 Attagene cis-reporter, E2F reporter RNA transcripts; actives raise or lower the signal. Put shortly: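 Gain or loss of reporter transcript, fitted against DMSO, reflects E2F1-driven transcription. Transiently transfected HepG2 dosed 24 h before RNA isolation. Quantified by fluorescent RT-PCR products separated by capillary electrophoresis.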
Chain of Transcription factor E2F1 (Homo sapiens) (Q01094 whole entry, looked up): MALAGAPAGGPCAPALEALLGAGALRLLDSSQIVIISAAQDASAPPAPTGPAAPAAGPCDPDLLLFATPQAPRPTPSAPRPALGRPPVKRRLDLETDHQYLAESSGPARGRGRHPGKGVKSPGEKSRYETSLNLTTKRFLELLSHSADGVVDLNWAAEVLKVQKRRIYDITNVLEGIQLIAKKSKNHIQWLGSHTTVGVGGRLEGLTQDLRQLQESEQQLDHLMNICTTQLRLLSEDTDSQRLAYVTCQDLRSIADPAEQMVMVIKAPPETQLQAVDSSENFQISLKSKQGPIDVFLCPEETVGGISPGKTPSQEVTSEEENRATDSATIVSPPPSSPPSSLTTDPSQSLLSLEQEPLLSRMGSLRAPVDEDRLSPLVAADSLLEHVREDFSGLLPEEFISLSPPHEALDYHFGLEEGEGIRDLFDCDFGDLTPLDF

Test [20] can be described thus: ATG_AP_1_CIS: Attagene CIS-FACTORIAL HepG2 Assay for human Activator Protein 1 (AP-1) (AID 2282931). Conditions: HepG2 Attagene cis-factorial AP-1 reporter mRNA; actives raise or lower the signal. The essentials: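 We transfected HepG2 cells transiently with a set of cis-regulated reporter transcription units, dosed them for 24 h, and quantified reporter mRNA via RT-PCR and capillary electrophoresis, scoring gain or loss of signal relative to DMSO.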

Chain of Aryl hydrocarbon receptor (Homo sapiens) (P35869 whole entry, looked up): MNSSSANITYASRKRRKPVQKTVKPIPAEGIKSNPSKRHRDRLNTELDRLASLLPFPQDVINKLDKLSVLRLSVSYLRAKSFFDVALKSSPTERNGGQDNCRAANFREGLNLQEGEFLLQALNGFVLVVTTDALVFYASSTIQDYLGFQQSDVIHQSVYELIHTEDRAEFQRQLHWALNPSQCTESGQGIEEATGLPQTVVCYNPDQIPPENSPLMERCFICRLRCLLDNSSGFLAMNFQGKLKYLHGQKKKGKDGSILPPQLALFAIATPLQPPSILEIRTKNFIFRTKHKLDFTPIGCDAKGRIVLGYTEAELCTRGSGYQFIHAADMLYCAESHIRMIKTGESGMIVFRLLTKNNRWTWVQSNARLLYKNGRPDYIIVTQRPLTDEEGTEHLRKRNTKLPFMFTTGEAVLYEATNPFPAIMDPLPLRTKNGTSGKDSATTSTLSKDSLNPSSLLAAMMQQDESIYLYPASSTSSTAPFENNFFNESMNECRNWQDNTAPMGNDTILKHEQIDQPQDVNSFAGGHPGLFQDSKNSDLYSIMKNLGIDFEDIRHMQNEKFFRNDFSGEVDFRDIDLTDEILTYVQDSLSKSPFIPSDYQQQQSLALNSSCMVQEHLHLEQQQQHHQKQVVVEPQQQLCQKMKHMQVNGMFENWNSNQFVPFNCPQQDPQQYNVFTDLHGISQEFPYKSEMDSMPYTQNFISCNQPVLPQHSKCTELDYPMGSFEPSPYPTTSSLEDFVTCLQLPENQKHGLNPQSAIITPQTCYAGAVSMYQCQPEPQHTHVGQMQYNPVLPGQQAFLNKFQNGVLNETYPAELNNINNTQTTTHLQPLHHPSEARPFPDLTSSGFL
Chain of Retinoic acid receptor alpha (Homo sapiens) (P10276 whole entry, looked up): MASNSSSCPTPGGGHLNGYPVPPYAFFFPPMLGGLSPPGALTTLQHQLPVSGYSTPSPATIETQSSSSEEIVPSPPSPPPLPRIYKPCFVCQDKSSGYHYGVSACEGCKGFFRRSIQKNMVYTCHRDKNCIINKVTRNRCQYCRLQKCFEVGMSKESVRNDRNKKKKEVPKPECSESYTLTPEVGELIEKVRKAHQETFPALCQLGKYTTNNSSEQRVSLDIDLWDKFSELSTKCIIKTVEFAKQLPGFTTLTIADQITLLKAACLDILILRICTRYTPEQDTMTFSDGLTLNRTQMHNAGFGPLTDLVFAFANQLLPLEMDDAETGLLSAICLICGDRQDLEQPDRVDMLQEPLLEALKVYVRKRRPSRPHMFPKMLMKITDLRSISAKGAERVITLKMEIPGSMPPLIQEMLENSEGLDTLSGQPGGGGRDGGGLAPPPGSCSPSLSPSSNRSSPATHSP
Chain of CCAAT/enhancer-binding protein beta (Homo sapiens) (P17676 whole entry, looked up): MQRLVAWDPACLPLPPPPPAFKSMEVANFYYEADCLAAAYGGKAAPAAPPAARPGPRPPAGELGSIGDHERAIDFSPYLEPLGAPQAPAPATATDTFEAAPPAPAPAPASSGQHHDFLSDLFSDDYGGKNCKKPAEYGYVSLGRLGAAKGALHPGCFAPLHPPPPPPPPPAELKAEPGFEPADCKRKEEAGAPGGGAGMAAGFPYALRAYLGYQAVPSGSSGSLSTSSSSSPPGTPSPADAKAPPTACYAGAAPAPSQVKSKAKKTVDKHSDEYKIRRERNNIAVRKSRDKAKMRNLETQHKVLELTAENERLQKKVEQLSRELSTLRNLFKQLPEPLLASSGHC

`C[N+]1(C)CCCCC1`: the compound was called inactive in test [1], in test [2], in test [3], in test [4], in [5] and in test [6]. Also, the compound was classed as inactive in [7], in [8], in test [9], in test [10], in test [11] and in [12]. Also, the compound was called inactive in [13], in test [14], in test [15], in test [16], in test [17] and in [18]. Besides, the result in [19] was inactive.
In general, AC50 refers to the concentration at which the activity in the assay is half-maximal. As to `CCOP(=S)(OCC)OC(Cl)C(Cl)(Cl)Cl` (stereo not drawn), the compound was called inactive in test [1], in [2], in test [3], in test [5], in test [6] and in test [7]. In addition, the result in test [8], in test [9], in test [10], in test [15], in [16] and in test [17] was inactive. In addition, the call in test [18] and in test [19] was inactive. In addition, the AC50 is 109 µM (active) in [4], 25.3 µM (active) in test [11], 30.3 µM (active) in test [12] and 71.1 µM (active) in test [13].
Consider `CCCOCC(=Nc1ccc(Cl)cc1C(F)(F)F)n1ccnc1`, for which the result in [1], in test [2], in test [3], in [4], in test [5] and in [6] was inactive. The call in test [7], in test [8], in [9], in test [10], in test [11] and in test [12] was inactive. Further, the outcome in test [15], in [16], in test [17] and in test [19] was inactive. The half-maximal activity concentration (AC50) is 7 µM (active) in test [13] and 0.295 µM (active) in test [18].
`CCCCOC(=O)[C@@H](C)Oc1ccc(Oc2ccc(C#N)cc2F)cc1`: the call in [1], in [2], in [3], in [4], in test [5] and in test [6] was inactive. The compound was classed as inactive in [7], in test [8], in [9], in [10], in test [11] and in test [12]. In addition, the outcome in [13], in [15], in test [20], in test [16], in test [17] and in test [19] was inactive.
As to `O=C(O)c1cc(Oc2ccc(C(F)(F)F)cc2Cl)ccc1[N+](=O)[O-]`, the call in test [1], in test [2], in test [3], in [4], in [5] and in [6] was inactive. The result in [7], in test [9], in test [10], in test [11], in test [12] and in test [13] was inactive. Also, the result in [15], in test [20], in test [16], in [17], in [18] and in [19] was inactive.
As for `COP(=O)(NC(C)=O)SC` (stereo not drawn), the compound was classed as inactive in test [1], in [2], in test [3], in test [4], in test [5] and in [6]. Also, the result in test [7], in test [8], in test [9], in test [10], in test [11] and in [12] was inactive. The outcome in test [13], in test [15], in test [20], in [16], in test [17] and in [19] was inactive.
`CCCCN(CC)c1c([N+](=O)[O-])cc(C(F)(F)F)cc1[N+](=O)[O-]`: the compound was called inactive in [1], in test [2], in test [3], in test [4], in test [5] and in [6]. Besides, the result in test [7], in test [8], in [9], in [10], in test [11] and in test [12] was inactive. The outcome in test [13], in test [15], in test [20], in test [16], in test [17] and in test [19] was inactive. Further, in test [18], the AC50 is 20.1 µM (active).
